Unmarked numbers belong to inactive results. The source made the active and inactive calls.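 How the source made its calls: active means z-score of at least 1.8 in each of two replicates, scored against plate mean and spread of sample wells; inactive means the rest.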

This test in a line: galactose survival enhancers in mitochondrial complex I cybrids – cell-based, galactose medium, ATP luminescence, primary screen (AID 1645843).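 Further: positive z means more ATP and so rescue of galactose-driven cybrid death.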 The note with it: complex I mutant cybrid cells, 72 h, hits give high values.
Turning to `Cc1cc(CN2CCN(C)C(CCO)C2)c2cccc(C)c2n1` (stereo not given), the z-score is -0.035.
Consider `CC(=O)c1c(C)cc(C)c(CNC(C)CCCC(C)(C)O)c1C` (stereo not given), for which the z-score is -0.52.
For `CCC1(CO)CCCN(c2ncc(C(F)(F)F)cc2Cl)C1` (stereo not given), the z-score was 2.98 (active).
With `COc1ccc(OC)c(-c2ccc3nc(C)ccc3c2)c1` the figure was -1.14; with `CCCn1cc(-c2ccnc(NC(CC(C)(C)C)c3cccnc3)n2)c(C)n1` (stereo not given), 1.13; with `CCCCC(CO)NC(C)CCc1ccc(O)cc1` (stereo not given), -0.565.
As for `O=C(Nc1cccnc1)c1csc(Cc2ccccc2)n1`, the z-score was -0.815.
`NC(=O)NCc1cn(CC2CCN(C(=O)CC3CCCCCC3)CC2)nn1`: the z-score is -0.605.
Consider `CCCCn1cc(-c2cc(C(=O)N3CCCC3)c3cccc(C)c3n2)cn1`, for which the z-score was 2.59 (active).
On to `CC(C)CN1CCN(c2ccc(C(F)(F)F)cn2)C(C)C1=O` (stereo not given), for which the z-score is -0.56.
For the compound `Cc1cc(C)c(C(=O)N2CCCCC2CCN2CCCC2=O)cc1C` (stereo not given), the z-score was -0.46.
With `CCCCn1nnnc1NC(=O)N1C2CCCCC1CCC2`, the z-score was 0.915.
Consider `COc1cccc2c(C)cc(N3CCC[C@H]3CO)nc12`, for which the z-score was -0.095.
As to `CN1CCN(Cc2cnc3ccccc3c2)CC1CCO` (stereo not given), the z-score is 0.
Regarding `CC(Oc1ccc2c(c1)OCO2)C(=O)N1CCCCC1CCN1CCCC1=O` (stereo not given), the z-score is 1.73.
On to `CC(=O)c1c(C)nn(CC(=O)Nc2ccnn2C2CCCCC2)c1C`, for which the z-score is 0.2.
`O=C(CC1CCCCCC1)N1CCC(Cn2cc(C3CC3)nn2)CC1`: the z-score is -0.55.
For the compound `CCCCn1nnnc1NC(=O)NC1CCN(Cc2ccncc2)CC1`, the z-score is -0.755.
`Cc1nc(C(=O)N2CCCC(Cn3cc(-c4ccsc4)nn3)C2)cs1` (stereo not given): the z-score was -0.08.
Turning to `Cc1cn(CC(=O)Nc2cnn(C)n2)nc1-c1cccs1`, the z-score was 0.735.
Regarding `CC(C)Cc1cn(C2CCN(C3CCCCCC3)CC2)nn1`, the z-score is -0.565.
Regarding `CCC(CO)n1cnc2sc3c(c2c1=O)CCCCC3` (stereo not given), the z-score is 1.99.
With `CC(CCCC(C)(C)O)CCNCC1(c2ccccc2)CCOCC1` (stereo not given) the figure was -0.5; with `CC1CCc2c(sc3ncn(Cc4noc(C(C)C)n4)c(=O)c23)C1` (stereo not given), -0.525.
For `CCC(CC)(CCC#N)CNC1COC2(CCCCC2)C1` (stereo not given) the value was -0.53.
Turning to `Cc1c(C(F)(F)F)nc(-c2ccc(CN3CCN(C)C(=O)C3)cc2)[nH]c1=O`, the z-score was -0.5.
Turning to `CC(C)Cc1noc(C2C3CCC4C(CCC32)C4(Cl)Cl)n1` (stereo not given), the z-score was -0.52.
For `OC[C@H](Cc1ccccc1)NC1CCCCCC1` the value was -0.555.
Take `COc1cc(C)ccc1C(=O)N1CCC(Cn2cc(C3CC3)nn2)CC1`: the z-score is -0.52.
Consider `CCOc1ccc2ccccc2c1-c1nc2c(cnn2CC)[nH]1`, for which the z-score was -0.255.
Turning to `O=C(Nc1cccc(-c2cncnc2)c1)c1ccc2c(c1)OCO2`, the z-score was -0.62.
`CCC(CC)CN1CCC(NS(C)(=O)=O)CC1`: the z-score is -0.53.
As to `CC(C)(C)c1cn(C2CCN(C(=O)CC3CCCCCC3)CC2)nn1`, the z-score was -0.225.
As for `Cc1ccn2cc(Cn3cnc4ccc(F)cc4c3=O)nc2c1`, the z-score is 0.645.
For `O=C1NCCN(C(=O)c2ccccc2)C1Cc1ccccc1` (stereo not given) the value was -0.54.
`CCCC(NC(=O)c1cc(C)oc1C)c1ccccc1` (stereo not given): the z-score is -0.63.
`O=C(Nc1cccc(-c2cscn2)c1)c1ccc2nccnc2c1`: the z-score was -0.95.
For the compound `O=C(CC1CCCCCC1)N1CCC(n2cc(-c3ccccn3)nn2)CC1`, the z-score is -0.34.
Consider `Cc1nsc(NC(=O)N2CCCN(c3ccccc3)CC2)n1`, for which the z-score is -0.19.
With `CCC1(CNC(=O)Nc2nc(C)ns2)CCC1` the figure was 1.42.

Source of the values: PubChem BioAssay.
